The supplement of paper PMC4466140

Legend:
Assay in all cases: SPOT peptide array binding signal intensity (averaged, normalized) (arbitrary units (background-subtracted, floor 0; scale differs between SH3 domains)); higher = stronger binding of the SH3 domain to the peptide
[1] = biological target: SpBzz1-D2
Outline: (§1)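 SH3 domains from four yeast species were expressed as GST fusions in E. coli BL21(DE3) and purified on glutathione Sepharose. Each was incubated at 10 μg/ml overnight at 4°C in TBS-based blocking buffer on cellulose membranes bearing synthetic 15-mer peptides, in which serines replaced cysteines. Bound protein was detected with anti-GST antibody, an HRP anti-mouse secondary and luminol, then imaged and quantified with Genespotter. The binding signal is the normalized, background-subtracted spot intensity averaged over replicates, in arbitrary units that are not the same from one domain to another.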

[2] = biological target: SpCyk3
Outline: as §1

[3] = biological target: SpHof1
Outline: as §1

[4] = biological target: SpHof1-2
Outline: as §1

[5] = biological target: SpHof1-3
Outline: as §1

[6] = biological target: SpHse1
Outline: as §1

[7] = biological target: SpLsb1
Outline: as §1

[8] = biological target: SpLsb4
Outline: as §1

[9] = biological target: SpMyo1
Outline: as §1

[10] = biological target: SpNbp2
Outline: as §1

[11] = biological target: SpPex13
Outline: as §1

[12] = biological target: SpRvs167
Outline: as §1

[13] = biological target: SpSla1-D1-D2
Outline: as §1

[14] = biological target: SpSla1-D3
Outline: as §1

[15] = biological target: AgAbp1
Outline: as §1

[16] = biological target: AgBbc1
Outline: as §1

[17] = biological target: AgBem1-D1
Outline: as §1

[18] = biological target: AgBzz1-D1
Outline: as §1

[19] = biological target: AgBzz1-D2
Outline: as §1

[20] = biological target: AgCyk3
Outline: as §1

[21] = biological target: AgFus1
Outline: as §1

[22] = biological target: AgHof1
Outline: as §1

[23] = biological target: AgHse1
Outline: as §1

[24] = biological target: AgLsb1
Outline: as §1

[25] = biological target: AgLsb4
Outline: as §1

[26] = biological target: AgMyo5
Outline: as §1

[27] = biological target: AgNbp2
Outline: as §1

[28] = biological target: AgRvs167
Outline: as §1

[29] = biological target: AgSho1
Outline: as §1

[30] = biological target: AgSla1-D1-D2
Outline: as §1

[31] = biological target: AgSla1-D3
Outline: as §1

[32] = biological target: CaAbp1-D1
Outline: as §1

[33] = biological target: CaAbp1-D2
Outline: as §1

[34] = biological target: CaBbc1
Outline: as §1

[35] = biological target: CaBem1-D1
Outline: as §1

[36] = biological target: CaBzz1-D1
Outline: as §1

[37] = biological target: CaBzz1-D2
Outline: as §1

[38] = biological target: CaCyk3
Outline: as §1

[39] = biological target: CaFus1
Outline: as §1

[40] = biological target: CaHof1
Outline: as §1

[41] = biological target: CaHse1
Outline: as §1

[42] = biological target: CaLsb1
Outline: as §1

[43] = biological target: CaLsb4
Outline: as §1

[44] = biological target: CaMyo5
Outline: as §1

[45] = biological target: CaNbp2
Outline: as §1

[46] = biological target: CaRvs167
Outline: as §1

[47] = biological target: CaRvs167-3
Outline: as §1

[48] = biological target: CaSho1
Outline: as §1

[49] = biological target: CaSla1-D1-D2
Outline: as §1

[50] = biological target: CaSla1-D3
Outline: as §1

[51] = biological target: ScAbp1
Outline: as §1

[52] = biological target: ScBbc1
Outline: as §1

[53] = biological target: ScBem1-D1
Outline: as §1

[54] = biological target: ScBzz1-D1
Outline: as §1

[55] = biological target: ScBzz1-D2
Outline: as §1

[56] = biological target: ScCyk3
Outline: as §1

[57] = biological target: ScFus1
Outline: as §1

[58] = biological target: ScHof1
Outline: as §1

[59] = biological target: ScHse1
Outline: as §1

[60] = biological target: ScLsb1
Outline: as §1

[61] = biological target: ScLsb2
Outline: as §1

[62] = biological target: ScLsb3
Outline: as §1

[63] = biological target: ScLsb4
Outline: as §1

[64] = biological target: ScMyo3
Outline: as §1

[65] = biological target: ScMyo5
Outline: as §1

[66] = biological target: ScNbp2
Outline: as §1

[67] = biological target: ScPex13
Outline: as §1

[68] = biological target: ScRvs167
Outline: as §1

[69] = biological target: ScSho1
Outline: as §1

[70] = biological target: ScSla1-D1-D2
Outline: as §1

[71] = biological target: ScSla1-D3
Outline: as §1

[72] = biological target: SpAbp1-D1
Outline: as §1

[73] = biological target: SpBbc1
Outline: as §1

[74] = biological target: SpBzz1-D1
Outline: as §1

For PPIPIVPSSPAPPLP, the “SPOT peptide array binding signal intensity” value [1] was no more than 0, the “SPOT peptide array binding signal intensity” value [2] was no more than 0 and the “SPOT peptide array binding signal intensity” value [3] was no more than 0. The “SPOT peptide array binding signal intensity” value [4] was no more than 0, the “SPOT peptide array binding signal intensity” value [5] was no more than 0 and the “SPOT peptide array binding signal intensity” value [6] was 26.8. For the same binder, the “SPOT peptide array binding signal intensity” value [7] was no more than 0, the “SPOT peptide array binding signal intensity” value [8] was no more than 0 and the “SPOT peptide array binding signal intensity” value [9] was 1080. The “SPOT peptide array binding signal intensity” value [10] was no more than 0, the “SPOT peptide array binding signal intensity” value [11] was no more than 0 and the “SPOT peptide array binding signal intensity” value [12] was no more than 0. For the same binder, the “SPOT peptide array binding signal intensity” value [13] was no more than 0 and the “SPOT peptide array binding signal intensity” value [14] was no more than 0.

HAPPLPPTAPPPPSL was tested, and the “SPOT peptide array binding signal intensity” value [15] was no more than 0, the “SPOT peptide array binding signal intensity” value [16] was no more than 0 and the “SPOT peptide array binding signal intensity” value [17] was no more than 0. For the same binder, the “SPOT peptide array binding signal intensity” value [18] was no more than 0, the “SPOT peptide array binding signal intensity” value [19] was no more than 0 and the “SPOT peptide array binding signal intensity” value [20] was no more than 0. For the same binder, the “SPOT peptide array binding signal intensity” value [21] was no more than 0, the “SPOT peptide array binding signal intensity” value [22] was 26.5 and the “SPOT peptide array binding signal intensity” value [23] was no more than 0. For the same binder, the “SPOT peptide array binding signal intensity” value [24] was no more than 0, the “SPOT peptide array binding signal intensity” value [25] was no more than 0 and the “SPOT peptide array binding signal intensity” value [26] was 2230. For the same binder, the “SPOT peptide array binding signal intensity” value [27] was no more than 0, the “SPOT peptide array binding signal intensity” value [28] was no more than 0 and the “SPOT peptide array binding signal intensity” value [29] was no more than 0. The “SPOT peptide array binding signal intensity” value [30] was no more than 0, the “SPOT peptide array binding signal intensity” value [31] was no more than 0 and the “SPOT peptide array binding signal intensity” value [32] was no more than 0. For the same binder, the “SPOT peptide array binding signal intensity” value [33] was 2, the “SPOT peptide array binding signal intensity” value [34] was no more than 0 and the “SPOT peptide array binding signal intensity” value [35] was no more than 0. The “SPOT peptide array binding signal intensity” value [36] was 2, the “SPOT peptide array binding signal intensity” value [37] was 6 and the “SPOT peptide array binding signal intensity” value [38] was no more than 0. The “SPOT peptide array binding signal intensity” value [39] was no more than 0, the “SPOT peptide array binding signal intensity” value [40] was no more than 0 and the “SPOT peptide array binding signal intensity” value [41] was 1.5. For the same binder, the “SPOT peptide array binding signal intensity” value [42] was no more than 0, the “SPOT peptide array binding signal intensity” value [43] was no more than 0 and the “SPOT peptide array binding signal intensity” value [44] was 792. For the same binder, the “SPOT peptide array binding signal intensity” value [45] was no more than 0, the “SPOT peptide array binding signal intensity” value [46] was no more than 0 and the “SPOT peptide array binding signal intensity” value [47] was no more than 0. For the same binder, the “SPOT peptide array binding signal intensity” value [48] was no more than 0, the “SPOT peptide array binding signal intensity” value [49] was no more than 0 and the “SPOT peptide array binding signal intensity” value [50] was no more than 0. The “SPOT peptide array binding signal intensity” value [51] was no more than 0, the “SPOT peptide array binding signal intensity” value [52] was no more than 0 and the “SPOT peptide array binding signal intensity” value [53] was no more than 0. The “SPOT peptide array binding signal intensity” value [54] was no more than 0, the “SPOT peptide array binding signal intensity” value [55] was no more than 0 and the “SPOT peptide array binding signal intensity” value [56] was no more than 0. The “SPOT peptide array binding signal intensity” value [57] was no more than 0, the “SPOT peptide array binding signal intensity” value [58] was 40.5 and the “SPOT peptide array binding signal intensity” value [59] was no more than 0. The “SPOT peptide array binding signal intensity” value [60] was no more than 0, the “SPOT peptide array binding signal intensity” value [61] was no more than 0 and the “SPOT peptide array binding signal intensity” value [62] was no more than 0. The “SPOT peptide array binding signal intensity” value [63] was no more than 0, the “SPOT peptide array binding signal intensity” value [64] was 1750 and the “SPOT peptide array binding signal intensity” value [65] was 2000. The “SPOT peptide array binding signal intensity” value [66] was no more than 0, the “SPOT peptide array binding signal intensity” value [67] was no more than 0 and the “SPOT peptide array binding signal intensity” value [68] was no more than 0. The “SPOT peptide array binding signal intensity” value [69] was no more than 0, the “SPOT peptide array binding signal intensity” value [70] was no more than 0 and the “SPOT peptide array binding signal intensity” value [71] was 1.75. For the same binder, the “SPOT peptide array binding signal intensity” value [72] was no more than 0, the “SPOT peptide array binding signal intensity” value [73] was 1.5 and the “SPOT peptide array binding signal intensity” value [74] was 148. The “SPOT peptide array binding signal intensity” value [1] was no more than 0, the “SPOT peptide array binding signal intensity” value [2] was no more than 0 and the “SPOT peptide array binding signal intensity” value [3] was no more than 0. The “SPOT peptide array binding signal intensity” value [4] was no more than 0, the “SPOT peptide array binding signal intensity” value [5] was no more than 0 and the “SPOT peptide array binding signal intensity” value [6] was no more than 0. The “SPOT peptide array binding signal intensity” value [7] was no more than 0, the “SPOT peptide array binding signal intensity” value [8] was no more than 0 and the “SPOT peptide array binding signal intensity” value [9] was 1320. For the same binder, the “SPOT peptide array binding signal intensity” value [10] was no more than 0, the “SPOT peptide array binding signal intensity” value [11] was no more than 0 and the “SPOT peptide array binding signal intensity” value [12] was 2.67. For the same binder, the “SPOT peptide array binding signal intensity” value [13] was 7 and the “SPOT peptide array binding signal intensity” value [14] was no more than 0.

In the case of ATKSASPTLPTRRSR, the “SPOT peptide array binding signal intensity” value [15] is reported as 938, the “SPOT peptide array binding signal intensity” value [16] is reported as 899 and the “SPOT peptide array binding signal intensity” value [17] is reported as 133. The “SPOT peptide array binding signal intensity” value [18] was 99.5, the “SPOT peptide array binding signal intensity” value [19] was 45 and the “SPOT peptide array binding signal intensity” value [20] was 2. The “SPOT peptide array binding signal intensity” value [21] was 28, the “SPOT peptide array binding signal intensity” value [22] was 180 and the “SPOT peptide array binding signal intensity” value [23] was 114. The “SPOT peptide array binding signal intensity” value [24] was 18.5, the “SPOT peptide array binding signal intensity” value [25] was 1800 and the “SPOT peptide array binding signal intensity” value [26] was 5.5. The “SPOT peptide array binding signal intensity” value [27] was 39.5, the “SPOT peptide array binding signal intensity” value [28] was 192 and the “SPOT peptide array binding signal intensity” value [29] was no more than 0. For the same binder, the “SPOT peptide array binding signal intensity” value [30] was 74.5, the “SPOT peptide array binding signal intensity” value [31] was 11.8 and the “SPOT peptide array binding signal intensity” value [32] was 434. The “SPOT peptide array binding signal intensity” value [33] was 1090, the “SPOT peptide array binding signal intensity” value [34] was 986 and the “SPOT peptide array binding signal intensity” value [35] was 51. For the same binder, the “SPOT peptide array binding signal intensity” value [36] was 223, the “SPOT peptide array binding signal intensity” value [37] was 195 and the “SPOT peptide array binding signal intensity” value [38] was 56. The “SPOT peptide array binding signal intensity” value [39] was 35, the “SPOT peptide array binding signal intensity” value [40] was 4 and the “SPOT peptide array binding signal intensity” value [41] was 8.75. The “SPOT peptide array binding signal intensity” value [42] was 0.75, the “SPOT peptide array binding signal intensity” value [43] was 6350 and the “SPOT peptide array binding signal intensity” value [44] was 6.
